Assay results from PubChem BioAssay AID602342 (Broad Institute, 2012).
Hit rate of the full screen: of about 340,000 compounds, about 1,000 (0.29%) were called active.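 How the source made its calls: active means mean replicate activation score at least 90 and every replicate individually at or above 90; inconclusive means only one of the two criteria met; inactive means neither criterion met.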 Many of the other results were omitted from the sample, so actives are more common in it than they were.

Test: compounds raising miR-122 luciferase sensor output – cell-based, single point, plate reader, miR-122 inhibitor project, primary screen (AID 602342);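 further: higher luciferase means less miR-122 activity so hits act as miR-122 inhibitors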
Conditions: Huh7 miR-122 Renilla luciferase sensor, 48 h, hits give high values, neutral wells = 0, positive control = 100; at 16.7 µM unless noted
With `C[C@@H]1CN([C@@H](C)CO)S(=O)(=O)c2ccc(-c3cccc(C(=O)N(C)C)c3)cc2O[C@@H]1CN(C)C(=O)Nc1ccccc1` the activation (reporter increase) was 18.2% (inactive).
With `CN1C[C@H]2[C@@H](c3ccccc31)[C@@H](CO)N2Cc1ccccc1` the activation (reporter increase) was 2.82% (inactive).
For `Cc1ccc(S(=O)(=O)NC2CCCCCC2)cc1C(N)=O`, the activation (reporter increase) was 62.2% [at 12.5 µM] (inactive).
In the case of `N#CCCN(C(=O)Nc1ccc(Cl)c(Cl)c1)C1CCCCC1`, the activation (reporter increase) is reported as -4.25% [at 12.5 µM] (inactive).
In the case of `C[C@@H]1CN([C@H](C)CO)C(=O)c2cccc(NS(=O)(=O)c3ccc(F)cc3)c2O[C@@H]1CN(C)S(=O)(=O)c1ccccc1`, the activation (reporter increase) is reported as -5.32% (inactive).
In the case of `COc1cc(OC)c(C(=O)Nc2ccccc2-c2ccccc2)cc1OC`, the activation (reporter increase) is reported as 9.15% [at 12.5 µM] (inactive).
In the case of `Cc1noc(C)c1NC(=O)Nc1ccc2c(c1)C(=O)N([C@H](C)CO)C[C@@H](C)[C@H](CN(C)C(=O)Nc1cccc3ccccc13)OCCCC[C@@H](C)O2`, the activation (reporter increase) is reported as 0.113% (inactive).
For `CCC(=O)N(C)C[C@H]1Oc2cc(-c3ccc(C)cc3)ccc2S(=O)(=O)N([C@@H](C)CO)C[C@H]1C`, the activation (reporter increase) was -15.3% (inactive).
With `C[C@@H]1CN([C@H](C)CO)C(=O)c2cc(NC(=O)NC3CCCCC3)ccc2O[C@@H](C)CCCCO[C@H]1CN(C)S(C)(=O)=O` the activation (reporter increase) was -11.1% (inactive).
With `Cc1ccc(C(=O)Nc2ccccc2-c2ccccc2)cc1S(=O)(=O)Nc1ccccc1` the activation (reporter increase) was 94% [at 12.5 µM] (active).
In the case of `Cc1ccc(NS(=O)(=O)c2ccc(F)cc2)nc1`, the activation (reporter increase) is reported as 4.41% [at 12.5 µM] (inactive).
With `COCC(=O)Nc1ccc2c(c1)[C@@H]1C[C@H](CC(=O)NCc3cc(F)ccc3F)O[C@@H](CO)[C@@H]1O2` the activation (reporter increase) was 12.6% (inactive).
In the case of `Cn1cnc([N+](=O)[O-])c1Nc1ccccc1O`, the activation (reporter increase) is reported as 2.42% [at 12.5 µM] (inactive).
For `Cn1cnc([N+](=O)[O-])c1Sc1n[nH]c(N)n1`, the activation (reporter increase) was -3.18% [at 12.5 µM] (inactive).
In the case of `O=S(=O)(NC1CCCC1)c1ccc(-n2cnnn2)cc1`, the activation (reporter increase) is reported as -2.1% [at 12.5 µM] (inactive).
With `CC(=O)N1CC[C@@H]2[C@@H](CO)N(C)c3ccc(-c4ccc(C#N)cc4)cc3[C@@H]21` the activation (reporter increase) was -2.99% (inactive).
In the case of `COc1ccccc1-c1cc(NC(C)=O)c2ncc(-c3ccc(F)cc3)n2c1`, the activation (reporter increase) is reported as 5.94% [at 12.5 µM] (inactive).
For `COc1ccccc1CNS(=O)(=O)c1cc2c3c(c1)CCC(=O)N3CCC2`, the activation (reporter increase) was 6.96% [at 12.5 µM] (inactive).
For `O=S(=O)(NCCc1ccccn1)c1cc(Cl)cc(Cl)c1O`, the activation (reporter increase) was -4.9% [at 12.5 µM] (inactive).
For `CCN(CC)S(=O)(=O)c1cc(C(=O)Nc2ccccn2)ccc1C`, the activation (reporter increase) was -6.4% [at 12.5 µM] (inactive).
In the case of `CCCC(=O)Nc1nc2ccc(NC(=O)c3c(F)c(F)c(OC)c(F)c3F)cc2s1`, the activation (reporter increase) is reported as 143% [at 12.5 µM] (active).
In the case of `O=C(Oc1ccc(F)cc1)N1CCOCC1`, the activation (reporter increase) is reported as -3.21% [at 12.5 µM] (inactive).
For `COc1ccc(NS(=O)(=O)c2ccc(NC(=S)NC(=O)CC(C)C)cc2)cc1`, the activation (reporter increase) was 161% [at 12.5 µM] (active).
With `COc1ccc(NC(=O)Nc2ccc3c(c2)C(=O)N([C@H](C)CO)C[C@H](C)[C@H](CN(C)S(=O)(=O)c2ccc(OC)cc2)O3)cc1` the activation (reporter increase) was -11.1% (inactive).
With `C[C@@H]1CN([C@H](C)CO)C(=O)Cc2cc(NS(=O)(=O)c3ccc(F)cc3)ccc2O[C@H]1CN(C)C` the activation (reporter increase) was 4.8% (inactive).
With `COc1ccc(CCNC(=O)c2ccccc2OCc2ccccc2)cc1` the activation (reporter increase) was -1.62% [at 12.5 µM] (inactive).
With `COc1ccc(NC(=O)N(C)C[C@H]2OCCCC[C@@H](C)Oc3ccc(NC(=O)NC4CCCCC4)cc3C(=O)N([C@@H](C)CO)C[C@H]2C)cc1` the activation (reporter increase) was -3.11% (inactive).
With `Cc1ccc(-c2ccc3c(c2)O[C@@H](CN(C)C(=O)CC2CC2)[C@@H](C)CN([C@@H](C)CO)S3(=O)=O)cc1` the activation (reporter increase) was 12.9% (inactive).
With `COc1ccccc1C(=O)Nc1ccccc1C(=O)Nc1ccccc1` the activation (reporter increase) was 1.44% [at 12.5 µM] (inactive).
With `COc1ccc(/C=C/C(=O)c2c(O)cc(OC)cc2OC)cc1` the activation (reporter increase) was 2.04% [at 12.5 µM] (inactive).
For `C[C@H]1CN([C@@H](C)CO)C(=O)c2cccc(NC(=O)Nc3ccc(F)cc3)c2O[C@H]1CN(C)S(=O)(=O)c1cn(C)cn1`, the activation (reporter increase) was 4.09% (inactive).
For `COc1ccc(CNS(=O)(=O)c2cc(-c3cc(C)no3)ccc2C(C)C)cc1`, the activation (reporter increase) was 200% [at 12.5 µM] (active).
With `C[C@H](CO)N1C[C@H](C)[C@@H](CN(C)Cc2ccccc2)Oc2c(NC(=O)C3CCOCC3)cccc2C1=O` the activation (reporter increase) was 14.3% (inactive).
For `O=C(C1CCC1)N1CCCCN2[C@H](C1)[C@@H](c1ccc(C#CC3CCCC3)cc1)[C@@H]2CO`, the activation (reporter increase) was -25.6% (inactive).
For `COCCn1c(C)cc(C(=O)CSc2nc3ccccc3c(=O)n2C(C)COC)c1C` (stereo not drawn), the activation (reporter increase) was -1.04% [at 12.5 µM] (inactive).
With `CCCC(=O)Nc1ccc2c(c1)C(=O)N(C)[C@H]1CC[C@@H](CC(=O)NCc3cccc(F)c3)O[C@H]1CO2` the activation (reporter increase) was 120% (active).
For `C[C@H]1CCCCO[C@@H](CN(C)C(=O)Nc2cccc3ccccc23)[C@@H](C)CN([C@@H](C)CO)C(=O)c2cc(NS(=O)(=O)c3cn(C)cn3)ccc2O1`, the activation (reporter increase) was -0.833% (inactive).
With `C[C@@H]1CCCCO[C@@H](CN(C)S(=O)(=O)c2cn(C)cn2)[C@@H](C)CN([C@@H](C)CO)C(=O)c2cc(NC(=O)Nc3ccc(C(F)(F)F)cc3)ccc2O1` the activation (reporter increase) was -9.96% (inactive).
For `COc1ccc(S(=O)(=O)Nc2ccc3c(c2)C(=O)N([C@@H](C)CO)C[C@H](C)[C@@H](CN(C)C(=O)NC(C)C)OCCCC[C@H](C)O3)cc1`, the activation (reporter increase) was 15.2% (inactive).
For `Cc1cc(C)cc(NS(=O)(=O)c2ccc(F)cc2)c1`, the activation (reporter increase) was 117% [at 12.5 µM] (active).
With `CC(=O)N1[C@H](CO)[C@H]2c3ccccc3N(C(=O)c3ccc(F)cc3)C[C@H]21` the activation (reporter increase) was -19.2% (inactive).
With `C[C@H](CO)N1C[C@H](C)[C@H](CN(C)Cc2ccc(C(=O)O)cc2)Oc2c(NC(=O)C3CCOCC3)cccc2C1=O` the activation (reporter increase) was -5.1% (inactive).
With `COCC(=O)Nc1ccc2c(c1)C(=O)N(C)[C@H]1CC[C@@H](CC(=O)NCc3cccc(F)c3)O[C@H]1CO2` the activation (reporter increase) was 62.5% (inactive).
In the case of `Cc1cc(-c2ccc(C)c(S(=O)(=O)NCCCN(Cc3ccccc3)C(C)C)c2)on1`, the activation (reporter increase) is reported as 46.4% [at 12.5 µM] (inactive).
In the case of `CN1CCN(C(=O)C[C@H]2C[C@@H]3c4cc(NS(=O)(=O)c5ccc(F)cc5)ccc4O[C@@H]3[C@@H](CO)O2)CC1`, the activation (reporter increase) is reported as -5.91% (inactive).
In the case of `COc1ccc(OCCCC(=O)NCCc2ccccc2)cc1`, the activation (reporter increase) is reported as 223% [at 12.5 µM] (active).
In the case of `CO[C@H]1CN(C)C(=O)c2ccc(NS(=O)(=O)c3ccccc3C)cc2OC[C@H](C)NC[C@H]1C`, the activation (reporter increase) is reported as 6.89% (inactive).
With `O=C(c1cccnc1)N1C[C@H]2[C@@H](c3ccccc31)[C@@H](CO)N2C(=O)Nc1ccccc1F` the activation (reporter increase) was -2.82% (inactive).
For `CNC(=O)C[C@@H]1CC[C@H]2[C@H](COc3ccc(NC(=O)c4cccc(OC)c4)cc3C(=O)N2C)O1`, the activation (reporter increase) was -50% (inactive).
In the case of `CC1CCCCC1NC(=O)COc1ccc(C#N)cc1` (stereo not drawn), the activation (reporter increase) is reported as -5.71% [at 12.5 µM] (inactive).
In the case of `CC(C)NC(=O)Nc1ccc2c(c1)C(=O)N([C@H](C)CO)C[C@@H](C)[C@H](CN(C)S(C)(=O)=O)O2`, the activation (reporter increase) is reported as 3.33% (inactive).
In the case of `COc1ccc(C(=O)Nc2ccccc2C(=O)N/N=C/c2ccccc2OC)cc1`, the activation (reporter increase) is reported as 115% [at 12.5 µM] (active).
For `Cc1cc(S(=O)(=O)NC2CCCCC2)ccc1OCC(=O)NCc1cccnc1`, the activation (reporter increase) was 72% [at 12.5 µM] (inactive).
For `O=C(C[C@@H]1C[C@@H]2c3cc(NC(=O)c4ccc5c(c4)OCO5)ccc3O[C@@H]2[C@@H](CO)O1)NCC1CC1`, the activation (reporter increase) was -4.14% (inactive).
For `O=S(=O)(NC1CC1)c1ccc(Cl)cc1`, the activation (reporter increase) was -7.11% [at 12.5 µM] (inactive).
For `CSc1ccc(S(=O)(=O)NC2CCCCC2)cc1`, the activation (reporter increase) was 102% [at 12.5 µM] (active).
With `COc1ccc(-c2cc(NC(C)=O)c3ncc(-c4cc(OC)c(OC)c(OC)c4)n3c2)cn1` the activation (reporter increase) was 107% [at 12.5 µM] (active).
In the case of `Cc1ccc(S(=O)(=O)NC2CCCCCC2)cc1`, the activation (reporter increase) is reported as 106% [at 12.5 µM] (active).
With `Cc1cc(C(=O)CCC(=O)NNC(=O)c2ccccc2O)c(C)s1` the activation (reporter increase) was -0.772% [at 12.5 µM] (inactive).
For `CCOc1ccc(C)cc1S(=O)(=O)NC1CCCCCC1`, the activation (reporter increase) was 67.9% [at 12.5 µM] (inactive).
For `C[C@@H]1CCCCO[C@H](CN(C)Cc2ccccc2)[C@H](C)CN([C@H](C)CO)C(=O)c2cc(NS(=O)(=O)c3ccc(Cl)cc3)ccc2O1`, the activation (reporter increase) was -12.3% (inactive).
For `O=C1c2ccccc2C2=Nc3ccccc3SC(c3ccccc3F)C12` (stereo not drawn), the activation (reporter increase) was 162% [at 12.5 µM] (active).
For `COc1ccc(N2CC(NS(=O)(=O)c3ccc4ccccc4c3)CC2=O)cc1` (stereo not drawn), the activation (reporter increase) was -5.35% [at 12.5 µM] (inactive).
In the case of `C[C@H](CO)N1C[C@H](C)[C@H](CN(C)C(=O)Nc2cccc3ccccc23)OCCCC[C@H](C)Oc2ccc(NC(=O)Nc3ccc4c(c3)OCO4)cc2C1=O`, the activation (reporter increase) is reported as 6.96% (inactive).
For `COc1ccccc1C#Cc1cnc2c(c1)C(=O)N([C@@H](C)CO)C[C@H](C)[C@@H](CN(C)C(=O)CC1CC1)O2`, the activation (reporter increase) was -1.03% (inactive).
With `CC(C)NC(=O)Nc1ccc2c(c1)C(=O)N([C@H](C)CO)C[C@H](C)[C@@H](CN(C)S(=O)(=O)c1ccc(F)cc1)OCCCC[C@H](C)O2` the activation (reporter increase) was -3.83% (inactive).
In the case of `O=C(C[C@@H]1C[C@@H]2c3cc(NC(=O)Nc4ccccc4F)ccc3O[C@@H]2[C@H](CO)O1)NCCc1ccccc1`, the activation (reporter increase) is reported as -2.6% (inactive).
With `O=C(Nc1cc(S(=O)(=O)Nc2ccc(Cl)cc2)ccc1O)c1ccc(F)cc1F` the activation (reporter increase) was 118% [at 12.5 µM] (active).
